# High-throughput results as filed in PubChem BioAssay.
# HTT ATP protect: Huntington cell model cytoprotection by ATP luminescence. PC12 HTT-Q103 induced, cytoprotection, ATP luminescence, 40 h. Potency, µM (series often up to 56.4 µM), for the others: cytoprotection (ATP increase), usual class: activators. hit rate 0.14% among 230,000. AID 1471; also: potency is read from the fitted curve at half-maximal effect; % of control where 0% means no effect; nearly all actives have a fitted effect of over 45% in size
#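 Cells were plated at 1500 per well in phenol red-free DMEM with 5% equine and 5% calf serum. Tebufenozide (100 nM final) and compounds were added, then ATPlite reagent, and luminescence was read.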
# PNC inhibitor: blocks assembly of the perinucleolar compartment. PC3M PTB-GFP, PNC prevalence imaging, 16 h; stronger effect = lower value. activity change (PNC), negative = inhibition, % at 10 µM. hit rate 3.1% among 140,000;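 active = readout at or below -70, meaning at least 70% loss of cells showing the perinucleolar compartment, a nuclear body marking cancer cells; inconclusive = readout between -30 and a set limit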;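 also: plate controls were DMSO wells for no effect and camptothecin positive control wells for full effect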
#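 Compounds are pinned in duplicate onto adhered PC3M cells stably expressing GFP-tagged PTB and incubated 16 h at 37 C. Cells are then fixed, nuclei stained with Hoechst, and PNC-positive cells counted.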
# HPGD block: inhibitors of human 15-hydroxyprostaglandin dehydrogenase (HPGD) | hit rate 4.3% among 150,000 | purified HPGD, NADH fluorescence kinetic, PGE2 substrate | P15428 | Potency, µM, for the others: top-dose activity change, negative = inhibition, actives largely listed as inhibitors; active = well fitted inhibition curve with a large enough effect, not every such curve was filed as active; inconclusive = small, poorly fitted or top-dose-only effect, or another doubt; inactive = no such curve, though single readings can be large or run the other way; also: potency is read from the fitted curve at half-maximal effect; % is scaled to controls: 0 for no effect and ±100 for the full control effect
#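 20 nM HPGD preincubated 15 min at room temperature with compound in 50 mM Tris-HCl pH 8, 0.01% Tween 20. Started with 1 mM NAD+ and 30 uM prostaglandin E2; NADH fluorescence (360/450 nm) read 5 times over 30-s intervals, last minus first.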
# ALDH1A1 block: inhibitors of human aldehyde dehydrogenase 1A1. P00352. Purified ALDH1A1, NADH fluorescence, propionaldehyde substrate. Potency, µM (doses to about 75.3 µM), for the others: at the top dose activity, negative = inhibition, hits mostly inhibitors. hit rate 7.3% among 220,000; active = well fitted inhibition curve with a large enough effect, not every such curve was filed as active; inconclusive = small, poorly fitted or top-dose-only effect, or another doubt; inactive = no such curve, though single readings can be large or run the other way;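 also: potency is read from the fitted curve at half-maximal effect; plate controls were no enzyme wells and a reference inhibitor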
# Target sequence (P00352 whole entry, looked up): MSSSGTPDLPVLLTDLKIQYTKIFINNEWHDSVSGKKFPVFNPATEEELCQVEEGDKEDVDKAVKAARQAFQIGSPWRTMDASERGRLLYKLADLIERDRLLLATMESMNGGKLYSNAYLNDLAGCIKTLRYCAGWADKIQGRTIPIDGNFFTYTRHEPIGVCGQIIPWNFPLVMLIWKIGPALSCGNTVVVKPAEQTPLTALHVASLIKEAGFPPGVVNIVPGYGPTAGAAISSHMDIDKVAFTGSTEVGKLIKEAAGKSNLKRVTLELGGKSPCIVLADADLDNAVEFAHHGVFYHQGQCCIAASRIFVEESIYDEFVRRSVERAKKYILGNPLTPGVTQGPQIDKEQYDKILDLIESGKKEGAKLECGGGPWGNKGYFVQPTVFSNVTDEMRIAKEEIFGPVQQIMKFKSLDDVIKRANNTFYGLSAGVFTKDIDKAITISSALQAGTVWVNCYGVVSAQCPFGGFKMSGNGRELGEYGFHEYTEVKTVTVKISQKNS
# CBFb-RUNX1 inh: CBF-beta/RUNX1 interaction disruption | Q01196+Q13951 | AlphaScreen CBFb-His/RUNX1-biotin binding, biochemical | Potency, µM (top dose mostly 59.8 µM), inactives show top-dose activity, negative = inhibition, usual class: inhibitors | 230,000 tested, under 10 active; also: % of control where 0% means no effect
#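 Inhibition was taken as any reduction in AlphaScreen signal from the CBF-beta–RUNX1 pair (His and biotin tags, 30 nM each), measured after compound (15 min) and bead (90 min) incubations at room temperature.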
# HttQ103 aggreg: mutant huntingtin aggregation inhibition; PC12 HttQ103-GFP aggregates, Acumen cytometry, 40 h; Potency, µM (doses to about 46.1 µM), for the others: at the top dose activity change, negative = inhibition, usual class: inhibitors; hit rate 1.1% among 220,000; also: potency is read from the fitted curve at half-maximal effect; % is scaled to controls: 0 for no effect and ±100 for the full control effect; nearly all actives have a fitted effect of over 60% in size
#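 Using laser scanning cytometry, GFP-positive aggregates were counted after lysis of PC12 cells induced with 100 nM tebufenozide to express HTT exon 1 Q103–GFP. Compounds were tested in titration.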
# Active calls of the source: *; u = inconclusive; x = not tested or not shown; [ ] = dose if it differs, or a comment. An excerpt weighted towards active compounds, which were near 11% of everything screened. Unless noted, calls follow the shape of the dose curve; as a rule, active = well fitted curve in the direction sought with a large enough effect; inconclusive = small, poorly fitted or top-dose-only effect, or another doubt; inactive = no such curve, though single readings can be large; an effect the other way counts as inactive or inconclusive.
SMILES,HTT ATP protect,PNC inhibitor,HPGD block,ALDH1A1 block,CBFb-RUNX1 inh,HttQ103 aggreg
Cc1cc(C(=O)C(C)Cl)c(C)n1Cc1ccco1 (configuration not stated),4%[10 µM],x,x,7.1µM*,u,14%
CCSC1=N/C(=C\c2ccc(C(=O)O)cc2)C(=O)S1,-3%,-17,-24%,-8%,-3%,6%
O=C(COC(=O)c1ccccn1)NC12CC3CC(CC(C3)C1)C2,-1%,30,0%,7%,4%,1%
Cc1ccc(CNC(=O)C2c3ccccc3C(=O)N3CCc4ccccc4C23)o1 (configuration not stated),-39%,-23,-26%,25µM*,-6%,15%
COc1cc(C/C=C\c2ccccc2)c(OC)cc1O,-193%,x,-20%,25µM*,u,x
O=C(OCc1ccccn1)c1ccc(COc2ccc3ccccc3c2)o1,4%[10 µM],x,x,x,21%,-4%[9.22 µM]
Cn1c(N)c(C(=O)COC(=O)c2cncc(Br)c2)c(=O)n(C)c1=O,-9%,x,x,11µM*,12%,0%
CCn1nnnc1SCC(=O)N1c2ccccc2Sc2ccccc21,30%[10 µM],0,-6%,13µM*,26%,-38%
O=C(c1ccco1)N1CCN(C(=O)C2(S(=O)(=O)c3ccc(Cl)cc3)CC2)CC1,17%,1,-8%,5%,0%,-5%
Cc1ccc(C)c(C(=O)Cn2ncc(Cl)c(Cl)c2=O)c1,-131%,-6,-12%,14µM*,6%,u
CC(=O)NS(=O)(=O)c1ccc(NC(=O)/C=C/c2ccc(C)o2)cc1,x,x,x,13µM*,-5%,x
O=C(O)CCCc1ccc2ccccc2c1,-2%[10 µM],x,-6%,-5%[13.5 µM],x,x
Nn1cnnc1SC1CCCCC1NS(=O)(=O)c1ccccc1 (configuration not stated),-4%,u,-6%,10µM*,3%,u
Cc1cccc(/C=N/NC(=O)NC2CCCCC2)c1,-2%[10 µM],u,-11%,8%,4%,-5%
CC(C)C(=O)NC(=S)Nc1ccccc1C(=O)Nc1ccccc1,-13%,94,-10%,-1%,0%,4%
C/C(=N\NS(=O)(=O)c1ccc(C)cc1)c1cc2ccccc2oc1=O,24%,x,x,16µM*,0%,-6%
Cc1ccc(C)c(-n2c(SCC(=O)NC(C(=O)O)C(C)C)nnc2-c2cccc(Cl)c2)c1 (configuration not stated),-11%[10 µM],x,x,-8%,12%,19%
c1ccc2cc(-c3cc(-c4cc(-c5ccc6ccccc6c5)on4)no3)ccc2c1,5%[10 µM],x,-7%,-2%[13.5 µM],x,x
CC1=C(C(=O)OC(C)C)C(c2cccc([N+](=O)[O-])c2)C(C(=O)OC2CN(C(c3ccccc3)c3ccccc3)C2)=C(N)N1 (configuration not stated),-41%,x,x,x,x,-18%
CN1CCN(Cc2nc3c(c(=O)n(C)c(=O)n3C)n2CCCc2ccccc2)CC1,-3%[10 µM],-18,-24%,5.6µM*,-3%,-5%
O=C(NCCCN1CCCC1)c1ccc(Cn2c(=S)[nH]c3ccc(Br)cc3c2=O)cc1,-18%[10 µM],x,x,22µM*,-12%,8%
CCOc1cc(C)c(C(C)C)cc1S(=O)(=O)N1CCN(C)CC1,-2%,7,-15%,5µM*,2%,-4%
Cc1ccc(-n2c(O)c(C=Nc3ccccc3-c3n[nH]c(=S)[nH]c3=O)c3ccccc3c2=O)cc1C,x,x,x,3.5µM*,-1%,5%
C[C@H]1OC(OC2C(O)[C@@H](O)C(OC3C(O)[C@@H](O)C(O)O[C@@H]3CO)O[C@@H]2CO)[C@H](O)C(O)C1N[C@H]1C=C(CO)[C@@H](O)[C@H](O)C1O (some centres not stated),25%,x,-7%,9%,2%,-8%
CC1CC(C)CN(C(=O)c2ccncc2)C1 (configuration not stated),8%,u,-12%,-13%,3%,0%
SMILES,HTT ATP protect,PNC inhibitor,HPGD block,ALDH1A1 block,CBFb-RUNX1 inh,HttQ103 aggreg
O=C(c1ccco1)N1CCN(C(=O)c2sccc2-c2ccccc2)CC1,28%[10 µM],-100*,-15%,13µM*,-3%,-5%
CC(C)(C)c1cc2nc3c(c(=O)n2[nH]1)CN(Cc1ccccc1)C3=O,-2%[10 µM],x,x,u,-3%,-28%[9.22 µM]
Cn1c(=O)c([N+](=O)[O-])c(Cl)c2ccccc21,-59%[10 µM],x,x,18µM*,1%,-45%[9.22 µM]
Cc1cc(-c2ccccc2)nc(N/N=C/c2ccc([N+](=O)[O-])cc2)n1,x,u,-9%,9%,-27%,0.028µM*
c1c2c(cc3sc(N4CCCCC4)nc13)OCO2,-69%,2,22µM*,22µM*,-10%,-8%
O=C(c1cc2sccc2n1Cc1ccccc1)N1CCN(c2nc3ccccc3s2)CC1,-34%,76,-13%,u,-16%,7.9µM*
CCCCCNC(=O)c1ccccc1SC,-3%,-4,14µM*,8%,0%,-2%
CC1CCC(C(C)C)C(OC(=O)Cn2c(-c3ccc(F)cc3)[n+](C)c3ccccc32)C1 (configuration not stated),-72%[10 µM],-5,-8%,-2%,6%,u
O=C(c1cc2ccccc2oc1=O)N(Cc1ccco1)Cc1cccs1,-7%,-5,-4%,u,-3%,11%
CCNc1ncc2nc(-c3ccc(F)cc3)c(=O)n(-c3ccccc3)c2n1,-8%,x,x,u,x,x
CC(=O)Nc1ccc(OS(=O)(=O)c2ccc([N+](=O)[O-])cc2)cc1,u,x,x,25µM*,5%,1%[9.22 µM]
CC1(C)OC(=O)C(=Cc2ccc[nH]2)C(=O)O1,0%[10 µM],x,x,16µM*,-1%,-1%[9.22 µM]
O=C(c1cc(-c2cccs2)on1)N1CCCc2ccccc21,x,-24,-11%,14µM*,23%,x
COc1ccc(-n2c(=O)c(-c3ccc(Cl)cc3)nc3cnc(N4CCNCC4)nc32)cc1,-26%,x,x,u,x,x
Cc1sc2ncnc(SCC(=O)NNC(=O)c3ccco3)c2c1C,11%[10 µM],x,x,-8%,-19%,8%
CCn1c(SCC(=O)c2ccc3c(c2)OCCO3)nnc1-c1ccco1,17%[10 µM],-86*,u,u,5%,23%
COc1ccc(OC)c(C2C(C(C)=O)=C(O)C(=O)N2CCN2CCOCC2)c1 (configuration not stated),6%,25,-14%,u,6%,3%
C=CCNC(=O)CCCOc1cc(C)ccc1C,-55%,-1,14µM*,1%,12%,8%
COc1ccc(C(=O)/C(=C\c2ccco2)N2C=CC=CC2=C(C#N)C#N)cc1,u,-26,u,u,-4%,6.3µM*
COC(=O)C1=C(C)NC(C)=C(C(=O)OCCN(C)Cc2ccccc2)[C@@H]1c1cccc([N+](=O)[O-])c1,-17%[1.9 µM],x,x,x,x,x
c1coc(CNc2nc(-c3ccncc3)cs2)c1,-13%[10 µM],426,-22%,1%,-10%,14µM*
